From paper PMC7819943, “Rice protein-binding microarrays: a tool to detect cis-acting elements near promoter regions in rice”
In all, about 68,000 sequences were measured (“fluorescence intensity (a.u.)”: median about 9,100, highest 2% from about 16,000 on). Only a selection was taken, and the highest values are over-represented in it overall.

The sequences below were run against OsWRKY34 (Oryza sativa, UniProt Q0JBA9 1-250) (assay: protein-binding microarray (RPBM); PBS, 2% BSA, 51.3 ng/ul salmon testes DNA, 50 uM zinc acetate, 200 nM TF, 25 C, 1 h; high values mean tight binding). Details: protein: recombinant; tags: N-terminal polyhistidine and DsRed monomer fusion (pET32a); label: CyDye5-dUTP incorporated in the synthesized complementary strand; 3' TTTTT single-stranded linker to array surface; dsDNA, one strand shown.
Sequence of OsWRKY34 (Q0JBA9 entry or part of it): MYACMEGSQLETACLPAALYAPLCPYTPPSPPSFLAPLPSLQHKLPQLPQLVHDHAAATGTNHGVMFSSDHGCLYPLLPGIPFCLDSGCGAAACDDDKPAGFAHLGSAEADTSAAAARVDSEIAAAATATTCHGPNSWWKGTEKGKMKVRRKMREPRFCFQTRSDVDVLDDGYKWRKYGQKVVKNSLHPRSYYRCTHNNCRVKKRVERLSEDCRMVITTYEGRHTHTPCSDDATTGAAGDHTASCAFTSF
Procedure, shortened: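 Binding signal is reported as fluorescence intensity per feature (arbitrary units) from an Axon 4000B scanner. Incubation used 200 nM of each Ni–NTA-purified, N-terminally polyhistidine- and DsRed-fused transcription factor from E. coli BL21-CodonPlus on a double-stranded custom Agilent array for 1 h at 25 °C, with 50 µM zinc acetate in the buffer, followed by washing.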

Sequence	binding signal
TGTTGTTGCCGGAATGTGTGTGTGTGCGTGTGTGTGTGTGCGGAGTCACCTAGTGCAG	8720 fluorescence intensity (a.u.)
TATTGCACCTTTTCTCTATTGTTTTGAATTCAGTGAAGATCGGAGTCACCTAGTGCAG	11600 fluorescence intensity (a.u.)
TGGTGGTGAGGAGGAGGAGGAGGAGGGCGGGGTCGTCGTCCGGAGTCACCTAGTGCAG	16200 fluorescence intensity (a.u.)
ATGGTGGTTCTAATTCTGTTGGTTGACTGCTCTCTGAAATCGGAGTCACCTAGTGCAG	13300 fluorescence intensity (a.u.)
ATCATTTGTCTCGCGACGAAAACTTGCGTTGACCACCCACCGGAGTCACCTAGTGCAG	17500 fluorescence intensity (a.u.)
GGTGGTGGTGGTGGTGGATCGGGTGGCTTTGGCTGAGATGCGGAGTCACCTAGTGCAG	18100 fluorescence intensity (a.u.)
TTCATGTCAGAATCCTATGTTTTTCCTATTCCTTTGTTTTCGGAGTCACCTAGTGCAG	11000 fluorescence intensity (a.u.)
CTTCCTCCGTTTCACAATGTAAGTCGTTCTAGCATTTTTCCGGAGTCACCTAGTGCAG	8110 fluorescence intensity (a.u.)
TGACAGTGTGATGTGCTTGTTCGCTCTGATTTGATTTTGGCGGAGTCACCTAGTGCAG	8050 fluorescence intensity (a.u.)
CACTACTATCTGCCTCACCGTTAACCCTACCGAATAAATTCGGAGTCACCTAGTGCAG	8880 fluorescence intensity (a.u.)
ACTCCCTTGCTTTTTCTCGCTATCAATCACAATAATCCAACGGAGTCACCTAGTGCAG	9590 fluorescence intensity (a.u.)
GAGATGGAGGTGGAGGTGGTGGAGGGGACGACGATGGTGGCGGAGTCACCTAGTGCAG	9610 fluorescence intensity (a.u.)
CTACATGGGTGTTGACTCATTTTATTTATCTTTTTCTCCACGGAGTCACCTAGTGCAG	10300 fluorescence intensity (a.u.)
AAGGCGGGAGGTTGAGAGAGAGATAAGGGAGAGAGAGGGGCGGAGTCACCTAGTGCAG	8120 fluorescence intensity (a.u.)
TGATTTTTGTCCCACGTGGCATTGACGTGGCGCTTATGTGCGGAGTCACCTAGTGCAG	8850 fluorescence intensity (a.u.)
CAGCGGGCCCAGCAAGTCAGCCTCACATCTTCTTCTTCATCGGAGTCACCTAGTGCAG	8340 fluorescence intensity (a.u.)
ATTCCGGTCATTTACGCGCTTTTAGCTTTGCCCTTCATTTCGGAGTCACCTAGTGCAG	17200 fluorescence intensity (a.u.)
CTCTCTCTCTCCTCGCGTGACTCGCGCGTGCCCTCGCCGCCGGAGTCACCTAGTGCAG	8130 fluorescence intensity (a.u.)
CTGGTCAGTTGGTCTTGTGTTTTGGGCTTTTTCGGCCCGTCGGAGTCACCTAGTGCAG	12200 fluorescence intensity (a.u.)
CTCTCTCTCTCTCTCTCTCTCTGCTGTTTTCTGTATCTGACGGAGTCACCTAGTGCAG	10100 fluorescence intensity (a.u.)
GCAGTTTAACTTTGACCAAAGTCAAAATATTTTATAATTTCGGAGTCACCTAGTGCAG	8930 fluorescence intensity (a.u.)
TAGGGTTTGGATGGATAGGGTATATGAGGGTAATTTAGGCCGGAGTCACCTAGTGCAG	8450 fluorescence intensity (a.u.)
TGTCTCAACAACAAGCTCTGTGTGCTGCAGTGTCATTCCACGGAGTCACCTAGTGCAG	8160 fluorescence intensity (a.u.)

Sequence	binding signal
CGCCTGTCAAATCCTAGTCAGGGAATCTGTCTTCCATCTACGGAGTCACCTAGTGCAG	9100 fluorescence intensity (a.u.)
TTGCAACGGATTTTACTGGGCTTATGGGCTTCTTTTATTGCGGAGTCACCTAGTGCAG	9700 fluorescence intensity (a.u.)
CGCTTTTGCACAGTATTTTTATTTGCAGAGTTATGTTTGTCGGAGTCACCTAGTGCAG	8090 fluorescence intensity (a.u.)
GCTGTGGGTAGGCCGGCGCCGCCGGCCGACGGGTGGGGAGCGGAGTCACCTAGTGCAG	8420 fluorescence intensity (a.u.)
TCTTGGTTACATGGTGGTTGGTGTTTCATTCTCTTGTTTTCGGAGTCACCTAGTGCAG	10000 fluorescence intensity (a.u.)
ATGAATTAGGTGTGGTTCTCTTTAATCTGTTATTAGTCATCGGAGTCACCTAGTGCAG	11000 fluorescence intensity (a.u.)
TTACAACAAAACTAAGTAGGGGTGGGTATTTGCAACAAAACGGAGTCACCTAGTGCAG	17600 fluorescence intensity (a.u.)
TTCACTATTGGGTGTTTTTGTCTCGATTCACCTTCATCGTCGGAGTCACCTAGTGCAG	8840 fluorescence intensity (a.u.)
CTGACATGCGTCGCCATTGACTTTCGCCGCCGCCGCCGCGCGGAGTCACCTAGTGCAG	9140 fluorescence intensity (a.u.)
AGGCAACACATACAATGTATCACCTCTAACACACAAATACCGGAGTCACCTAGTGCAG	8410 fluorescence intensity (a.u.)
CATGTGCTCAAAGCTTATCTGCATACAAGCCTTCGAGACCCGGAGTCACCTAGTGCAG	64100 fluorescence intensity (a.u.)
GGGACCTAGGATGAACTTATTCCTTTCTGTTTCAACCATACGGAGTCACCTAGTGCAG	8370 fluorescence intensity (a.u.)
ATGTTCAGTAGTTAAAGAGGATACTGGCCACATGCTTGACCGGAGTCACCTAGTGCAG	8790 fluorescence intensity (a.u.)
CTGGGTGGGGAATTGGTTTAGTGAAGGATTAGTTGCTGATCGGAGTCACCTAGTGCAG	9770 fluorescence intensity (a.u.)
CCGACCCGACCCGACCACCCACCGGCGAGGCCCACTCCGTCGGAGTCACCTAGTGCAG	8620 fluorescence intensity (a.u.)
CGAGGGAGGGGAGGCGGCGGAGGCGAGAGAGGAGAGGGGACGGAGTCACCTAGTGCAG	11000 fluorescence intensity (a.u.)
ATACTCTTGGTTTATCTTTGATTTTGTATATCTTTTTATTCGGAGTCACCTAGTGCAG	9720 fluorescence intensity (a.u.)
GAGGTGGTGGTGGTGGTGGTGGATGGCGCCCTGCTTTGACCGGAGTCACCTAGTGCAG	23500 fluorescence intensity (a.u.)
GTATTATGGGTGGAGGCGGGCGGCTGAGCTGTTCCTGGGCCGGAGTCACCTAGTGCAG	8880 fluorescence intensity (a.u.)
GTATTATTGTCCCTTACATTGCTAACTCAATGTTGTATTACGGAGTCACCTAGTGCAG	8130 fluorescence intensity (a.u.)
GTGGAGTGCGGTGGACGGAGCGGCGGGGCGGGGCGGTCAGCGGAGTCACCTAGTGCAG	16700 fluorescence intensity (a.u.)
GACGGCGCCCTGCGGCTTCGGTTGCGGGGTGGGTGGTGGCCGGAGTCACCTAGTGCAG	10300 fluorescence intensity (a.u.)
GTTGGGCTTCCTTATTGGGTTGGGCTACCTGTCTGATTTTCGGAGTCACCTAGTGCAG	16600 fluorescence intensity (a.u.)

Sequence	binding signal
GCGCTGTCAGTGTGTGGGTGGTAGTATATTTTTTTCTTTTCGGAGTCACCTAGTGCAG	12500 fluorescence intensity (a.u.)
GGTGCGTGTTCGGGATGGGGTTCGGGTTCAATTTCAGGTTCGGAGTCACCTAGTGCAG	16700 fluorescence intensity (a.u.)
GTTGTTGACTTTTTAAAATTTGTTTGACCATTCATCTTATCGGAGTCACCTAGTGCAG	23100 fluorescence intensity (a.u.)
TGGTTGTGTTCTTGTTGGCTTATACCTTTTTTATGTTTTGCGGAGTCACCTAGTGCAG	9260 fluorescence intensity (a.u.)
TTGTGTATTGGTGCTGTCGGTGCATGGGTGGTGGTTTTTTCGGAGTCACCTAGTGCAG	20700 fluorescence intensity (a.u.)
TAACTTAACGTGATTTTCCTGTATGGACCTTAATTATGTTCGGAGTCACCTAGTGCAG	8580 fluorescence intensity (a.u.)
GTCCTCGTTTTTTTTTTCCTTCTCTTTTTCTTTTCCTTTTCGGAGTCACCTAGTGCAG	9450 fluorescence intensity (a.u.)
GGGAGGGGAGGACGGCGACGGCGGCGGCGGCGGGGTGTGGCGGAGTCACCTAGTGCAG	10800 fluorescence intensity (a.u.)
ACTTTCTTTTTTTCTTTTTAACCTTGACCTTTACTGGCATCGGAGTCACCTAGTGCAG	8690 fluorescence intensity (a.u.)
CCATTGTGTCATTCAGTTATTGTTACTTTCAGTTGTTCTACGGAGTCACCTAGTGCAG	12200 fluorescence intensity (a.u.)
GCGGGGTGCGAGTGGATGGGTGGGCGTAGCGCGTGTCGTGCGGAGTCACCTAGTGCAG	10400 fluorescence intensity (a.u.)
AATCTCCATCTTCTTGCTCGTACAACGTAAATACTCGTCTCGGAGTCACCTAGTGCAG	8830 fluorescence intensity (a.u.)
CGTCTCTAAATACTTGACGCCGTTGACTTTTTTAAATATGCGGAGTCACCTAGTGCAG	26900 fluorescence intensity (a.u.)
AAATCTTGGGTTTATGTGGGCGACGATGTCGGTTTGGAAACGGAGTCACCTAGTGCAG	8060 fluorescence intensity (a.u.)
CGAGACCGACTGATGCTACAACTTCTGTCCTTGCTCCGGCCGGAGTCACCTAGTGCAG	8620 fluorescence intensity (a.u.)
ACTTAGCAGCACTTGTCCCGTTCTCCTGAAGACAGTCCAACGGAGTCACCTAGTGCAG	9480 fluorescence intensity (a.u.)
CTTCTTCGGATCACTCGGTTGGTTTCTTGGTTTCTTGGTTCGGAGTCACCTAGTGCAG	13000 fluorescence intensity (a.u.)
ATGTAGATGTGGTCATGTGGGTGCTATCTGTGTGGGTGATCGGAGTCACCTAGTGCAG	9360 fluorescence intensity (a.u.)
CTCACGCGCTGCACCGCCGATACCCCACCCGCTGCTAGTTCGGAGTCACCTAGTGCAG	8670 fluorescence intensity (a.u.)
TAGCTTTGGAGGAGGAGGAGGAGGAGGGGCGCGAGCCATGCGGAGTCACCTAGTGCAG	10800 fluorescence intensity (a.u.)
TTTATGTAATGCCTTAAGATCACACATTGACTTATTTTTGCGGAGTCACCTAGTGCAG	8050 fluorescence intensity (a.u.)
GATTTCTGTGTTTTTCCTGTGGTCCAATCAAACGGTCATTCGGAGTCACCTAGTGCAG	12700 fluorescence intensity (a.u.)
TTTGTTTCTTGTTCTAGAGGGTTTCCTAAGGTGTTTAGGACGGAGTCACCTAGTGCAG	9940 fluorescence intensity (a.u.)

Sequence	binding signal
TAGATGAAATGGGTTGGGTTGATTTGGGTTGAAATATGATCGGAGTCACCTAGTGCAG	21800 fluorescence intensity (a.u.)
TTGTAGTCCGCTGCTTTCCCTTTCTTTTATCTTCTCTTTCCGGAGTCACCTAGTGCAG	8450 fluorescence intensity (a.u.)
ACACTTTGATCCCGATCGATGGCGCCATCCACTAATTGATCGGAGTCACCTAGTGCAG	10700 fluorescence intensity (a.u.)
GCGCGCCGCGCTCACGGGTGGGTCAAGGCAAGGGGAAGGGCGGAGTCACCTAGTGCAG	9400 fluorescence intensity (a.u.)
ATGGCCGCTGTCTTATGTCGTCTCGTTCAAATAAAATCTCCGGAGTCACCTAGTGCAG	8370 fluorescence intensity (a.u.)
CGGTGGACTGGTGGTTTTTGCGGGGTTGCAGAATTTGGTGCGGAGTCACCTAGTGCAG	9390 fluorescence intensity (a.u.)
TGTTGACTTTTTAAAACATGTTTGACCGTTCATATTATTCCGGAGTCACCTAGTGCAG	15700 fluorescence intensity (a.u.)
TTCTTTTCTTTTTCTTTTTCGTTTTCTTCTTATTCTTTTTCGGAGTCACCTAGTGCAG	12900 fluorescence intensity (a.u.)
GTCAAACATGTGCTAAAAAGTCAACGGTGTCAAACATTTCCGGAGTCACCTAGTGCAG	17400 fluorescence intensity (a.u.)
ATGATACTAGCGGAGCTCACTACTTACTATTAGTCAATGTCGGAGTCACCTAGTGCAG	8330 fluorescence intensity (a.u.)
CCGTCGTCGTCTTCGTCTTCCTCAGTTTATCTCCATTTCTCGGAGTCACCTAGTGCAG	13800 fluorescence intensity (a.u.)
GAACGTCTGGACGTTGGAACACTCCATGTTTTTGTCTGATCGGAGTCACCTAGTGCAG	8740 fluorescence intensity (a.u.)
GCAACACCTCCCCTGTTCTTGCTCTGTTTCCTCACTCTGTCGGAGTCACCTAGTGCAG	10200 fluorescence intensity (a.u.)
GCTACTATCAAGTCATAAGCTTACTACCAAGTTATAGCACCGGAGTCACCTAGTGCAG	8320 fluorescence intensity (a.u.)
TTATCTAGATTCGTATTACTAGGATGTGTCTCGTTCAACCCGGAGTCACCTAGTGCAG	8780 fluorescence intensity (a.u.)
GTTCTTTTGGGCAATCTCGTCTGTATTCCTTTGTCGTCTACGGAGTCACCTAGTGCAG	10800 fluorescence intensity (a.u.)
TTAGGATACATGGGAATTTTAGTGGGGATAGGATGGGGAACGGAGTCACCTAGTGCAG	8520 fluorescence intensity (a.u.)
GGAGGGGCGGTGGCCGCCGGCGGCCCGCGCGGCGGGAGCGCGGAGTCACCTAGTGCAG	9240 fluorescence intensity (a.u.)
GGTTTCGTTGGTGGGGTTTTTTCATGGTGGCTAGGGTTTTCGGAGTCACCTAGTGCAG	51100 fluorescence intensity (a.u.)
CCGCGGTGGGGCATGGTGGTGAGGTGGGAGGGAGGGAGCTCGGAGTCACCTAGTGCAG	17100 fluorescence intensity (a.u.)
